Source: PubChem BioAssay
IL1B secr inh = qHTS for Inhibitors of Inflammasome Signaling: IL-1-beta AlphaLISA Primary Screen; THP-1 LPS/ATP IL-1B secretion, AlphaLISA, 16 h; active compounds read low; activity change, % at 57.5 µM; actives 4.7% (n = 360,000); in the data active means activity change below about -50%; inconclusive means mostly about -30% to -49%
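THP-1 cells pretreated 1 hr with compounds (up to 57.5 uM final), then stimulated with LPS (250 ng/mL final) plus ATP (1.25 mM final); secreted IL-1B measured by AlphaLISA after 16 hr, decreased signal indicating inhibition.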
RORgamma inh = qHTS for inhibitors of ROR gamma transcriptional activity; Potency, µM (top dose mostly 53.6 µM), most hits filed as inhibitors; AID 2551, 2010; Drosophila S2 Gal4-RORgamma UAS-luciferase reporter, 20 h; actives 5.4% (n = 310,000); further: nearly all actives have a fitted effect of over 60% in size
Target sequence (P51450 whole entry, looked up, the tested form may be a part): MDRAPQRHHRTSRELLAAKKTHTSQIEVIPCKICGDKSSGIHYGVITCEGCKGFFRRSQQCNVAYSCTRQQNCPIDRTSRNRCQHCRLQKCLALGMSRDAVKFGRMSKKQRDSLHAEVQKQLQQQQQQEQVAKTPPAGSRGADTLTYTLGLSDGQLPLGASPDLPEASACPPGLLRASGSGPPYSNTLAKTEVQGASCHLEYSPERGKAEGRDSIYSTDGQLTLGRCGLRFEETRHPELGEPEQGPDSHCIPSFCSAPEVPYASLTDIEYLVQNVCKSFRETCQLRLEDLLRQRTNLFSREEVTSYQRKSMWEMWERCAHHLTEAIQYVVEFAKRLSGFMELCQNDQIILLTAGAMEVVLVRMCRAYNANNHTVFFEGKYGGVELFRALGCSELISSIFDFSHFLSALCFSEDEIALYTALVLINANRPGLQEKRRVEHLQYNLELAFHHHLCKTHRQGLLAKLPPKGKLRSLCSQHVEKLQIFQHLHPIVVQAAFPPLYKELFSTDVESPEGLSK
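Drosophila S2 cells stably expressing Gal4-DBD/mouse RORγ fusion under metallothionein promoter plus UAS-luciferase; compound 1 h, then 700 uM CuSO4 induction for 20 h at ambient temperature; inhibition read as reduced luminescence.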
MCF10A rerep = A quantitative high throughput screen for small molecules that induce DNA re-replication in MCF 10a normal breast cells. AID 624296, 2012. MCF 10A DNA re-replication, Hoechst nuclear intensity, 48 h. actives 2.9% (n = 350,000). Potency, µM (highest dose often 46.1 µM), hits mostly activators; further: nearly all actives have a fitted effect of over 50% in size
Gal4-VP16 FLuc = VP16 counterscreen qHTS for inhibitors of ROR gamma transcriptional activity; Drosophila S2 Gal4-VP16 UAS-luciferase, luminescence, 20 h; Potency, µM (doses to about 53.6 µM), hits mostly inhibitors; actives 3.5% (n = 310,000); AID 2546, 2010;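 further: Gal4-VP16 expression switched on by copper sulfate through the metallothionein promoter; nearly all actives have a fitted effect of over 50% in size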
SW480 rereplic = A quantitative high throughput screen for small molecules that induce DNA re-replication in SW480 colon adenocarcinoma cells; SW480 DNA re-replication, Hoechst DNA content imaging, 48 h; Potency, µM (doses to about 46.1 µM), most hits filed as activators; actives 1.8% (n = 340,000); AID 624297, 2012; further: nearly all actives have a fitted effect of over 55% in size
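Hoechst fluorescence of nuclei (405 nm excitation, 500-530 nm emission) measured by plate-scanning imager after 48 hr compound exposure at 37 C; re-replication scored as increased number of nuclei with elevated intensity.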
Of the large screens only hits and unclear results are named; the others gave an inactive call. Hits are enriched below; roughly 11% of the tested compounds scored in any of these assays. Unless noted, the call rests on the fitted dose curve; in most records, active means well fitted curve in the direction sought with a large enough effect; inconclusive means small, poorly fitted or top-dose-only effect, or another doubt; inactive means no such curve, though single readings can be large; an effect the other way counts as inactive or inconclusive.

Cc1cc(Cl)ccc1NC(=S)NC(C)(C)C	RORgamma inh 2µM, Gal4-VP16 FLuc 16µM
Clc1cccc(-c2nc3nc4ccccc4nc3n2Cc2ccccc2)c1	SW480 rereplic inconclusive
CC1(C)Cc2c(C#N)c(N3CCN(C(=O)c4ccccc4)CC3)nc(Cc3ccccc3)c2CO1	IL1B secr inh -51
COc1cc(C(=O)Nc2ccc3ccccc3c2)cc(OC)c1OC	MCF10A rerep 2.6µM, SW480 rereplic 1.3µM
COCCNC(=S)NN=C1CCCCC1	RORgamma inh 13µM, Gal4-VP16 FLuc inconclusive, SW480 rereplic 18µM
Cc1ccc(SCC(=O)OCC(=O)N(CCC#N)c2ccccc2)cc1C	none (no result: RORgamma inh, Gal4-VP16 FLuc)
NNC(=O)c1cccn(Cc2ccc(Cl)cc2Cl)c1=O	none
CCCc1cc(NCc2ccccn2)n2nc(C)c(-c3ccccc3)c2n1	RORgamma inh 0.089µM, MCF10A rerep inconclusive, Gal4-VP16 FLuc 0.56µM, SW480 rereplic 3.3µM
COc1cnc(-c2ccccn2)nc1Sc1ccc(Cl)cc1	RORgamma inh 5.6µM, MCF10A rerep 15µM, Gal4-VP16 FLuc 5.6µM, SW480 rereplic 21µM
CCOc1ccccc1OCCN1CCC(Cc2ccccc2)CC1	none
Cc1cccc(-n2c(C)cc(C(=O)NC3CCCCC3)c2C)c1	IL1B secr inh -90, RORgamma inh inconclusive, MCF10A rerep inconclusive, Gal4-VP16 FLuc inconclusive, SW480 rereplic inconclusive
O=C(O)/C=C/C(=O)Nc1ccccc1SC(F)(F)C(F)(F)C(F)(F)F	IL1B secr inh -104.3
COc1ccc2sc(-c3ccc(SC)cc3)c(-c3ccc(O)cc3)c2c1	MCF10A rerep inconclusive (no result: RORgamma inh, Gal4-VP16 FLuc)
COc1cc(OC)c(C(=O)Nc2cc(Cl)ccc2-n2cncn2)cc1OC	SW480 rereplic 5.2µM (no result: RORgamma inh, Gal4-VP16 FLuc)
O=C(c1cc(C(F)(F)F)cc(C(F)(F)F)c1)N1CCC2(CCN(Cc3nccs3)CC2)CC1	none (no result: IL1B secr inh, MCF10A rerep, SW480 rereplic)
C[C@@H](NC(=O)[C@@H]1CCCN1C(=O)[C@@H]1CCCN1C(=O)c1ccccc1)c1ccccc1	none (no result: RORgamma inh, MCF10A rerep, Gal4-VP16 FLuc, SW480 rereplic)
COc1ccc(CCN(C)C(=O)c2cc(-c3ccccc3)nc3ccccc23)cc1OC	RORgamma inh inconclusive
C[C@H](C(=O)O)c1cccc(Oc2ccccc2)c1	none (no result: IL1B secr inh)
CC(C)CN(CCCNC(=O)CN1C(=O)COc2ccc(S(=O)(=O)N3CCOCC3)cc21)CC(C)C	none
O=C(Nc1cccnc1)c1cc(-c2ccccc2)on1	none
Cc1cccc(C)c1NC(=O)C(c1ccc(C#N)cc1)n1c(=O)c(-c2ccccc2)nc2ccccc21 (stereo unspecified)	IL1B secr inh -50 (no result: RORgamma inh, MCF10A rerep, Gal4-VP16 FLuc, SW480 rereplic)
Cc1ccc(S(=O)(=O)N2CCCN(C(=O)c3cc4ccccc4[nH]3)CC2)cc1	IL1B secr inh -61, RORgamma inh inconclusive, MCF10A rerep inconclusive, Gal4-VP16 FLuc inconclusive
CN(C)CCNC(=O)c1cccc(-c2cc(NC=O)c3ncc(-c4cccc(C(F)(F)F)c4)n3c2)c1	IL1B secr inh -109.0 (no result: RORgamma inh, MCF10A rerep, Gal4-VP16 FLuc, SW480 rereplic)
Cc1[nH]c2ccccc2c1CCNC(=O)CCC(=O)c1ccccc1	none
CCc1cccc(C)c1NC(=S)NCc1ccccc1	RORgamma inh 3.55µM, Gal4-VP16 FLuc 31.6µM
CCCCCCc1cc2cc(C(=O)Nc3cccc(OC)c3)c(=O)oc2cc1O	MCF10A rerep inconclusive, SW480 rereplic inconclusive
O=C(Nc1nccs1)c1ccc(Br)c(S(=O)(=O)N2CCOCC2)c1	RORgamma inh 13µM, Gal4-VP16 FLuc inconclusive
CCC(=O)N1CCCC1(C)C(=O)NCc1ccc(SC)cc1 (stereo unspecified)	none (no result: RORgamma inh, MCF10A rerep, Gal4-VP16 FLuc, SW480 rereplic)
COc1ccc(/C=C/C(=O)c2ccc(OC)cc2OC)c(OC)c1	IL1B secr inh -57.5, RORgamma inh inconclusive, SW480 rereplic inconclusive
